In the OligoGym collection:

Each sequence was assayed against ENO2 (assay: pooled miR-30 sensor sort-seq; sequence = guide strand). Conditions: shRNA.
Also: reference of the scale not given here.

Sequence | sensor-assay potency score (higher = more potent)
TATTTGTCCTTGATGACTCCCT | 0.308
TTGTCCTTGATGACTCCCTTGA | -0.328
TAGTCCCTGACAAAGTCCTGGT | -0.652
TTCTCTTGCTCCACCACAGAGA | -1.02
TTGGCTGTGAACTTGGACCAGG | -0.413
TTGAGTGTATGGTAGACCTCTG | -0.0986
TTGATGACTCCCTTGAGTGTAT | -0.705
TCTAACACCTCAGCACACCAAC | -0.842
TAGAGATCCACCTCCACTGTGG | 0.0832
TTTGTCTCCATCCCTCAGCTCC | -0.755
TATGGTAGACCTCTGCACCTAG | 0.499
TTCAGTGACCGAGCCGATCTGG | -0.433
TTTCTCTTGCTCCACCACAGAG | -1.22
TATAGAGATCCACCTCCACTGT | -0.931
TTGGATGGCTTCAGTGACCGAG | 0.159
TGATGTATCGGGAAGGATCAGT | -0.0535
TTTGCCTAAGTAACGCTGTTTG | -1.32
ATTGGTGGCATCCTTGCCGTAT | -0.654
TTGAGCAGCAGACAGTTGCAGG | -0.936
TTGGATTTGTTCTCAGTCCCAT | 0.271
TAGACCTCTGCACCTAGTCGCA | -1.03
TTCCTCAATTCTCATGAGCTGG | -0.892
TTTTGGGTTGGTCACTGTCAGG | -1.77
TACATTGGCTGTGAACTTGGAC | 0.428

These sequences were tested against ENPP7 in the same assay as above. Conditions: shRNA.

Sequence | sensor-assay potency score (higher = more potent)
TAGGGCAGCTTCACCTTGCTGG | -0.078
TTGTAGTTGTGTGCGATGCCTT | -0.915
TTTAGGGAGCAGCATCCCGTTT | -1.36
TCGCTCTCCACTCCGTCTCATT | -1.59
TAGTCCAGGAGCTCAAACTCGA | -0.814
TACATGTTGTGAACCACCCCGT | -0.259
TTGTCCACGGTCGTCATGCCGT | -1.22
TTCTTGTAGACGTGGAGCTTGG | -0.97
TTGAACTGGACGTTAATTCTCC | -0.264
TTGTAGACGTGGAGCTTGGGGT | -0.738
TTCATGTCCATGTCCTTGTTGT | -0.0468
TTGCGCGCGATGCTCTCCCGGA | -1.29

Each sequence was assayed against ENTHD1 in the same assay as above. Conditions: shRNA.

Sequence | sensor-assay potency score (higher = more potent)
TAGTTTGAAAGATACTTGCTAA | -0.328
TATACTTCTTCTCTGAAGCAGA | -0.435
TAGAAGACAACTGTTGATGGGA | 0.377
